According to the supplement of paper PMC3334620:
In all, about 33,000 sequences were measured (“E-score (-0.5 to 0.5)”: median about -0.035, highest 2% from about 0.34 on). The entries come from a sample that favours the highest values as a whole.

target: T1, Mot3 (UniProt P54785); experiment: PBM E-score (8-mer binding enrichment) (E-score (-0.5 to 0.5)); higher = stronger / more preferred TF binding; conditions: protein concentration: 200 nM; construct: GST-full length
T1 sequence: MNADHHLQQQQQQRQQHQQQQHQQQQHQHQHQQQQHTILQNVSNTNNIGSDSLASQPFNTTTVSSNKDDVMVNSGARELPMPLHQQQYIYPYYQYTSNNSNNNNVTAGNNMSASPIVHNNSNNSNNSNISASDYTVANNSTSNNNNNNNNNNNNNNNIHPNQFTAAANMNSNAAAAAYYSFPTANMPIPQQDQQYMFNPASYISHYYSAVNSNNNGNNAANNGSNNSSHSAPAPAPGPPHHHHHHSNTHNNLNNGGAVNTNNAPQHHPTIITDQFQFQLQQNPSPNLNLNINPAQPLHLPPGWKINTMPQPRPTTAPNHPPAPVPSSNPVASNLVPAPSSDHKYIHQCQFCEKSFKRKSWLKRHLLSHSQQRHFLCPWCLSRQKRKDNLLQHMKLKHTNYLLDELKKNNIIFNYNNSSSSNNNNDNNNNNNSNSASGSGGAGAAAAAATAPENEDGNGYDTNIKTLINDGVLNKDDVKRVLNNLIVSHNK
How it was run: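 PURExpress in vitro transcription/translation supplied GST-tagged yeast transcription factors, either full-length or DNA-binding domain. Applied at about 100-200 nM to universal all-10-mer Agilent arrays double-stranded by primer extension, the bound protein was detected with fluorescent anti-GST. E-scores, modified Wilcoxon-Mann-Whitney statistics, were given by the Universal PBM Analysis Suite to ungapped eight-base words pooled with their reverse complements after masliner normalisation.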

Sequence | PBM E-score
ACAGGAGG | -0.0434
CGGTACGC | -0.174
AGCACCGA | -0.168
AGTCACCG | 0.0455
GCCTCGCC | -0.17
CTTCTAAC | -0.0665
CGAAGGCA | 0.476
ACATGAAG | 0.344
ATAATTAC | 0.258
CCCGACGC | -0.262
CGCCTACA | 0.224
CCGCTCCG | -0.227
AGCAGGTC | -0.0131
ATGTAAAT | 0.42
TACACGCA | 0.346
GATTACAA | 0.359
AGGAAATC | 0.373
GTTCCTGA | 0.428
ATTACATA | 0.406
CCTTTACA | 0.392
CGGCATTC | -0.249
GAAAAGGC | 0.228
TTCCTAAA | 0.408
AAGGCAAC | 0.487
GGGGTCTA | -0.0481

Sequence | PBM E-score
CTCTGTGC | 0.00777
TGCCTAAA | 0.476
AAGGTAAC | 0.339
CGCACTGC | -0.0709
AGCGTGCG | -0.185
AGGTACAC | 0.366
AGGGTAAT | -0.0805
CTGAGGTC | -0.255
GTATGGAA | -0.156
CGCGTGCC | 0.433
AAAGGTAT | 0.102
GGCATGTA | 0.376
AGCGTGTA | 0.406
ACTGTAAT | 0.169
GGCGTAAA | 0.146
CCGCGGGA | -0.23
TGCAGGCA | 0.484
CATACGCG | 0.155
CGGCACTC | -0.251
GGATTAGA | -0.13
CGGAATAG | -0.201
CAGGAACG | 0.466
AGAAGAAG | -0.0319
CGGTACCC | -0.277
CAGACACC | -0.0175

Sequence | PBM E-score
CTGTAAAG | 0.24
CAGTGTAG | 0.154
GCTACTCA | -0.175
CTACATAA | 0.228
AGGAACCG | 0.442
CCGTGTCC | 0.0332
GCGTTGGA | 0.0942
TGTCGACA | 0.111
ACACGCTC | 0.305
ATTGCCAG | -0.156
ACATGACA | 0.343
AGAGGCAT | -0.0714
ATTAGGCA | 0.472
TAACAGAA | 0.227
ACGCATGC | 0.169
TAGGCATA | 0.28
ATGGGAGC | -0.193
TAGTGTAA | 0.206
CCAAAGGC | 0.145
GTAAGTAA | 0.169
CTTGTAAA | 0.378
AGCCAAGG | -0.106
AAACGTGG | -0.0479
GACTGCAC | -0.0356
CCTCTTGC | 0.0662

Sequence | PBM E-score
ACATGCCC | 0.21
CGATTTGC | -0.216
GCTCGGAC | -0.172
AGCGTGCC | 0.343
AGTTCCGA | -0.142
AGATAGCG | -0.0829
TATTCACA | 0.221
AGTGTCGC | -0.0232
CGCACATA | -0.146
GGGTACGA | -0.148
AGTTGGAC | 0.0582
TCAGGCCA | -0.0359
AGGCACGG | 0.491
GTACCTGA | 0.402
AGGCAATC | 0.481
GGCAGGAC | -0.14
GCTGTAAA | 0.25
CTTGTTAC | 0.158
CATCAACG | 0.00915
CAAGGTAG | 0.0907
CAAGTCGG | -0.254
ATTACATG | 0.435
TCTATTCA | 0.165
ATTGCCAC | -0.0828
AGATGTTA | 0.158

Sequence | PBM E-score
AAGGAATT | -0.0259
ACTTTACA | 0.313
ACATGTCA | 0.319
ATGTAAGA | 0.309
ACAGGCTC | 0.404
ACGTACAT | 0.286
CGTACCAC | -0.0328
ACAGTTCT | -0.132
GCAGGAGC | 0.0355
CCGTAATA | 0.121
ATTTACGC | 0.239
ACAAGGAA | 0.263
AACAGGAT | 0.0971
ATACCTAC | 0.156
AGGAGGGG | -0.156
ACCAACCG | -0.16
AAGGTACG | 0.436
ACCTCATG | -0.175
AATACACA | 0.389
CAGTTAAA | 0.0473
AGTGGCCA | -0.158
GTGTGCAA | 0.128
GCATTTGA | 0.0576
AACCAGCT | 0.0762
CTTCCTGA | -0.0128

Sequence | PBM E-score
ATGTCCTA | -0.0455
GCCCCCTA | -0.355
TAAGGCTA | 0.129
AGGCATCC | 0.384
GTCGTGCA | 0.0491
CACACACA | 0.249
AGCAGGCG | 0.148
TATCGGCA | -0.0281
AACTTCCT | 0.15
GTGGCGCA | -0.0264
GGAAGTAC | -0.139
AGTGCCGA | -0.324
CGCGTAAG | 0.299
AGTGCCTC | 0.405
GGAGGTAC | 0.0528
CGTTAACA | 0.244
ACAAAGCA | 0.168
ATACACAA | 0.324
ATAGGAAC | 0.456
CACGTTGC | 0.158
AGGGCACT | 0.0516
TACAGGTA | 0.393
ATCTTCAT | -0.0494
ATTACCTA | 0.332
ACAGCGGC | -0.112

Sequence | PBM E-score
ATCAATGC | -0.189
CGGTCCCA | -0.296
ATCCGGAG | -0.0342
AAGCATCC | -0.202
GGAGAAAA | -0.133
GGGAACAC | 0.0104
AATACATG | 0.413
TGATGTAA | 0.281
GGGAGGTA | 0.0239
ACACCCCG | -0.336
TAGGAAAA | 0.384
GATGGAAC | -0.0944
CTGTAATA | 0.238
CTTCCACA | -0.14
ATGTACAG | 0.247
ACCGAATC | -0.00094
CGATCGCG | -0.102
CGCCTGCA | 0.23
CAAGGCAC | 0.488
CTTACACA | 0.3
ATAGACCC | 0.178
CCTTGTAG | 0.311
GTCAGGCA | 0.469
GTACACAA | 0.323
